Laboratory results published in PubChem BioAssay (NCI).
This is part of a sample that, as a whole, favours compounds with a hit. Of some 83,000 tested, about 20% had one in any assay.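 Activity criterion: percent growth below 10, measured after cells in 96-well plates were exposed to a single compound concentration for 48 hours.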 Unmarked numbers belong to inactive results. Active and inactive are the calls of the source.

The molecules below were run on HL-60(TB) leukemia (assay: NCI-60 one-dose screen, 48 h (100 = growth as untreated, 0 = no growth, -100 = all killed)). Details: 10 µM unless noted.

Row | Structure (SMILES) | growth
1 | COc1cc(/C=C2\CN(C(=O)OC(C)(C)C)C/C(=C\c3ccc(O)c(OC)c3)C2=O)ccc1O | 97.1%
2 | O=C(NC(Cc1nnc2n(Cc3ccccc3)c(=O)c3c4c(sc3n12)CCCC4)c1ccccc1)c1ccccc1 (stereo not drawn) | -70.3% (active)
3 | C=C1CC[C@@H]2[C@](C)(COC(C)=O)[C@H](OC(C)=O)CC[C@@]2(C)[C@@H]1CC(Nc1ccc(S(=O)(=O)Nc2nc(C)cc(C)n2)cc1)C1=CCOC1=O (stereo partly drawn) | 21.7%
4 | Cc1nc(Nc2ccc(NC(=S)Nc3ccccc3)cc2)c2ccccc2n1 | 86.4%
5 | O=C(O)c1cn(C2CC2)c2cc(N3CCN(C(=O)C[n+]4cccc5ccccc54)CC3)c(F)cc2c1=O | 99.1%
6 | O=C(/C=C/C12c3ccccc3C(c3ccccc31)C1C(=O)NC(=O)C12)c1ccc(Cl)cc1Cl (stereo not drawn) | -8.27% (active)
7 | O=C(Nc1nc(-c2ccccc2)cs1)c1cc(O)c(O)c(O)c1 | 12.6%
8 | COc1ccc(CCN2C(=O)CCSC2=S)cc1 | 72.3%
9 | CC(C)(CO)N(CCO)CCO | 103%
10 | C=C1C(=O)O[C@H]2[C@H]1CC/C(Cn1cc(CCC)nn1)=C\CC[C@@]1(C)O[C@@H]21 | -13.9% (active)
11 | COc1ccc(OC)c(/C=C/C(=O)N/N=C/c2ccccc2)c1 | 46.3%
12 | Cc1cc(C)c2c(c1)N1OC(C2)C[C@H]1/C=C/c1ccccc1 (stereo partly drawn) | 82.2%
13 | COc1ccc(C2NC(=O)C(C#N)c3c2sc2c(F)cccc32)c(OC)c1 (stereo not drawn) | 56.9%
14 | O=S(=O)(c1ccccc1)N1CCCN(c2nc(-c3ccccc3)nc3nc(-c4ccccc4)oc23)CC1 | 102%
15 | NS(=O)(=O)c1ccc(-n2nc(C(=O)N/N=C\c3ccc(F)cc3)cc2-c2ccc(Cl)cc2)cc1 | 121%
16 | COc1ccc(/C=C2\Oc3cc(OCCCN4CCCCC4)ccc3C2=O)cc1OC | 99.9%
17 | Oc1ccc(N=Nc2ccccn2)c(O)c1 | -37.3% (active)
18 | C[C@@H]1C(=O)[C@@H]2C[C@@H](O)[C@@H](O)C[C@]2(C)[C@H]2CC[C@@]3(C)C(=C12)CC[C@@H]3[C@@](C)(O)[C@H](O)CCC(C)(C)O | 85.7%
19 | CCOC(=O)c1c(C)n2c(=O)cc(C)c3c(OC(C)=O)c(OC(C)=O)cc1c32 | 0.923% (active)
20 | CCOC(=O)c1cnn(CC(C)O)c1NC(=O)NCc1cccc(F)c1 (stereo not drawn) | 90.5%
21 | Cc1cc(-c2ccc(N(C)C)cc2)c2sc(=O)[nH]c2n1 | 14.3%
22 | COc1cc2nc(-c3ccc(Cl)cc3)cc(OCCCN3CCOCC3)c2cc1OC | 27%
23 | C=C(C)[C@@H]1CCC[C@]2(C(=O)N3CCN(C)CC3)CC[C@]3(C)[C@@H](CC[C@@H]4[C@@]5(C)CC/C(=N\NC(=O)c6ccncc6)C(C)(C)[C@@H]5CC[C@]43C)[C@@H]12 | 82.8%
24 | CCOC(=O)Oc1c(OC)cc(C(=O)O[C@@H]2C[C@@H]3CN4CCc5c([nH]c6cc(OC)ccc56)[C@H]4C[C@@H]3[C@H](C(=O)OC)[C@H]2OC)cc1OC | -27.7% (active)
25 | O=C(N/N=C/c1ccc([N+](=O)[O-])cc1)c1ccccc1Nc1cccc(C(F)(F)F)c1 | 108%
26 | Oc1cccc2ccc(N/N=C/c3cc(CN4CCCCC4)c(O)c4ncccc34)nc12 | -12.1% (active)
27 | CS(=O)(=O)c1cccc(Nc2ncc3cc(-c4ccccc4Cl)ccc3n2)c1 | -8.46% (active)
28 | Cc1ccc(CNc2ccc3nc(CCC4CCCCC4)[nH]c3c2)cc1 | 14.8%
